Test results as given in PubChem BioAssay AID1159580 (chemical genetic matrix, 2015).
Where “and” joins values, the source holds several entries; their conditions need not be identical. Equal entries are not always repeated. The whole screen tested about 5,500 compounds, of which about 2,000 (36%) were called active. About 18% were inconclusive and are not listed. Rule as the data show it: active = normalized growth mostly below about 0.91 (no sharp cut-off); inconclusive = no clear call, values can overlap the other calls; inactive = mostly above about 0.92. The list shows a part of the results.

Test: chemical genetic growth profiling, strain panel (AID 1159580);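 also: tested at 20 µM; growth read once vehicle control cultures reached saturation at 30 °C; 1 = growth at the plate median or of vehicle wells; lower values mean less growth of the strain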
Conditions: S. cerevisiae deletion strains, growth OD

Measured: normalized growth

C=CCSCC1Nc2cc(Cl)c(S(N)(=O)=O)cc2S(=O)(=O)N1 (configuration not stated)
inactive: locus YAL013W, strain DEP1, hits give low values 1.01 | locus YAL021C, strain ccr4, hits give low values 0.994 | locus YAL026C, strain drs2, hits give low values 1.01 | locus YAL030W, strain snc1, hits give low values 1 | locus YBL061C, strain skt5, hits give low values 1 | locus YBR009C, strain hhf1, hits give low values 0.995 | locus YBR021W, strain FUR4, hits give low values 0.991 | locus YBR023C, strain chs3, hits give low values 1 | locus YBR171W, strain sec66, hits give low values 1.01 | locus YBR229C, strain ROT2, hits give low values 1.01 | locus YBR231C, strain swc5, hits give low values 0.985 | locus YBR279W, strain paf1, hits give low values 1 | locus YCL011C, strain gbp2, hits give low values 1 | locus YCL016C, strain dcc1, hits give low values 0.993 | locus YCL029C, strain bik1, hits give low values 1.02 | locus YCL061C, strain MRC1, hits give low values 1 | locus YCL069W, strain vba3, hits give low values 0.999 | locus YCR088W, strain abp1, hits give low values 1 | locus YDL005C, strain med2, hits give low values 0.997 | locus YDL035C, strain GPR1, hits give low values 1.01 | locus YDL040C, strain nat1, hits give low values 1 | locus YDL074C, strain BRE1, hits give low values 1.01 | locus YDL101C, strain DUN1, hits give low values 1.01 | locus YDL134C, strain PPH21, hits give low values 1.01 | locus YDL185W, strain tfp1, hits give low values 1.02 | locus YDL192W, strain arf1, hits give low values 1.02 | locus YDR001C, strain nth1, hits give low values 1 | locus YDR069C, strain doa4, hits give low values 0.997 | locus YDR101C, strain arx1, hits give low values 1.01 | locus YDR137W, strain rgp1, hits give low values 1 | locus YDR150W, strain NUM1, hits give low values 1.01 | locus YDR159W, strain sac3, hits give low values 0.981 | locus YDR162C, strain NBP2, hits give low values 1.02 | locus YDR195W, strain ref2 1 | locus YDR297W, strain sur2, hits give low values 1 | locus YDR318W, strain mcm21, hits give low values 1.02 | locus YDR334W, strain swr1, hits give low values 1 | locus YDR335W, strain msn5, hits give low values 1.01 | locus YDR388W, hits give low values 1.02 | locus YDR392W, strain spt3, hits give low values 0.939 | locus YDR502C, strain sam2, hits give low values 1.03 | locus YEL003W, strain gim4, hits give low values 1 | locus YEL037C, strain rad23, hits give low values 1 | locus YEL061C, strain CIN8 (second series), hits give low values 0.997 | locus YEL061C, strain CIN8, hits give low values 1 | locus YER015W, strain faa2, hits give low values 1 | locus YER016W, strain bim1, hits give low values 1 | locus YER110C, hits give low values 1.03 | locus YER111C, strain swi4, hits give low values 1 | locus YER155C, strain BEM2 (second series), hits give low values 1 | locus YER155C, strain BEM2, hits give low values 1 | locus YER167W, strain BCK2, hits give low values 1 | locus YFR010W, strain ubp6, hits give low values 1.01 | locus YGL078C, strain dbp3, hits give low values 1.03 | locus YGL086W, strain mad1, hits give low values 1.01 | locus YGL167C, strain pmr1, hits give low values 1 | locus YGL173C, strain kem1, hits give low values 1 | locus YGL227W, strain vid30, hits give low values 0.99 | locus YGL240W, strain doc1, hits give low values 0.992 | locus YGL248W, strain PDE1, hits give low values 1.01 | locus YGL253W, strain hxk2, hits give low values 0.992 | locus YGR078C, strain PAC10, hits give low values 1 | locus YGR135W, strain pre9, hits give low values 1.01 | locus YGR229C, strain SMI1, hits give low values 1.01 | locus YGR252W, strain gcn5, hits give low values 1.06 | locus YHR013C, strain ard1, hits give low values 0.988 | locus YHR027C, strain rpn1, hits give low values 1.01 | locus YHR030C, strain SLT2, hits give low values 1 and 1.06 | locus YHR079C, strain IRE1 (second series), hits give low values 1.02 | locus YHR079C, strain IRE1, hits give low values 1.06 | locus YHR094C, strain hxt1, hits give low values 1.02 | locus YHR129C, strain ARP1, hits give low values 1.02 | locus YHR142W, strain chs7, hits give low values 0.988 | locus YHR200W, strain rpn10, hits give low values 1.03 | locus YIL066C, strain RNR3, hits give low values 1 | locus YIL073C, strain SPO22, hits give low values 1.08 | locus YIL125W, strain kgd1, hits give low values 1.02 | locus YIR030C, strain dcg1, hits give low values 1.03 | locus YJL092W, strain hpr5, hits give low values 0.995 | locus YJL095W, strain BCK1 (second series), hits give low values 0.994 | locus YJL095W, strain BCK1, hits give low values 1 and 1.06 | locus YJL115W, strain asf1, hits give low values 1 | locus YJL129C, strain trk1, hits give low values 0.989 | locus YJL134W, strain LCB3, hits give low values 1.01 | locus YJL154C, strain vps35, hits give low values 0.999 | locus YJL164C, strain tpk1, hits give low values 1.01 | locus YJL166W, strain qcr8, hits give low values 0.998 | locus YJL168C, strain set2, hits give low values 1.03 | locus YJL187C, strain SWE1 (second series), hits give low values 1.01 | locus YJL187C, strain SWE1, hits give low values 1 | locus YJR043C, strain POL32, hits give low values 1 | locus YJR066W, strain TOR1, hits give low values 0.991
